Inconclusive results are not listed. Values without a mark were called inactive. Activity calls are given as the source filed them. Calls follow the shape of the dose curve; as a rule, active = well fitted curve in either direction with a large enough effect (not every such curve was filed as active); inconclusive = small, poorly fitted or top-dose-only effect, or another doubt; inactive = flat fitted curve, though single readings scatter.
% is scaled to controls: 0 for no effect and ±100 for the full control effect.

This test is described as follows: NFAT Signaling Pathway (AID 444).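 Also: carbachol stimulus at about its EC50 of 1 µM final.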 The settings on record: Jurkat NFAT-bla M1, carbachol, beta-lactamase ratio, 5 h; at 17.2 µM (top of the series) unless noted. Put shortly:
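Read-out: CCF4 FRET ratio (460 nm/530 nm) after 1 h RT dye loading, used for %activity and AC50 from titration series. Cells: Jurkat NFAT-β-lactamase/M1 line, treated with compound plus 1 uM carbachol for 5 h, 37 °C.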
Regarding `CCOC(=O)c1c(-c2cccs2)csc1NC(=O)c1ccncc1`, the activity change, negative = inhibition is 27.6%. For the molecule `CSc1nc(N)c(C#N)c(-c2ccccc2Cl)c1C#N`, the activity change, negative = inhibition is 19.4%. As to `COc1cccc(OCCN2CCN(c3ncnc4c3cnn4-c3ccccc3)CC2)c1`, the activity change, negative = inhibition was -29.6%.

For the molecule `N#CC1=C(SCC(=O)c2ccc(Cl)cc2)NC2=C(C(=O)CCC2)C1c1ccco1` (stereo not given), the activity change, negative = inhibition was -22.4%.

On to `CC1(C)Cc2c(C#N)c(OCC(=O)c3ccc(Cl)cc3)nc(-c3ccoc3)c2CO1`, for which the activity change, negative = inhibition is -4.81%. As for `CCOC(=O)CSc1nc(N)c(C(=O)Nc2ccc(N(C)C)cc2)s1`, the activity change, negative = inhibition was 0.0938%. `CN(Cc1ccccc1)c1ncnc2ccc(Br)cc12`: the activity change, negative = inhibition was -9.63%. On to `CC[C@]1(O)C[C@H]2CN(CCc3c([nH]c4ccccc34)[C@](C(=O)OC)(c3cc4c(cc3OC)N(C)[C@@H]3[C@](O)(C(=O)OC)[C@H](OC(C)=O)[C@]5(CC)C=CCN6CC[C@]43[C@@H]65)C2)C1`, for which the activity change, negative = inhibition was 0.463% [at 38 µM]. As to `CN(C)c1ccc(NC(=O)c2sc(SCC(=O)Nc3nccs3)nc2N)cc1`, the activity change, negative = inhibition was 2.32%.

Turning to `Cc1cc(-c2cc(-c3ccc(Cl)cc3)nc(N)c2C#N)co1`, the activity change, negative = inhibition was 14.5%.

With `COc1ccc(C(=O)CSC2=C(C#N)C3(CCCCC3)C(C#N)=C(N)N2)cc1`, the activity change, negative = inhibition is 14.6%. Consider `Nc1ncnc2c1ncn2[C@@H]1O[C@@H](CO)[C@H](O)[C@@H]1O`, for which the activity change, negative = inhibition is 4.32% [at 38 µM].

Consider `COc1ccc(-c2nnc3sc(-c4ccccc4OC)nn23)cc1`, for which the activity change, negative = inhibition is -23.6%. Take `COc1ccccc1-c1nn2c(-c3ccc(C(C)(C)C)cc3)nnc2s1`: the activity change, negative = inhibition is -12.3%. For the molecule `C=CCn1c(=S)[nH]c2nc3c(cc2c1=O)COC(C)(C)C3`, the activity change, negative = inhibition is 5.11%. On to `FC(F)(F)c1cc(CO[C@@H]2CCCN[C@H]2c2ccccc2)cc(C(F)(F)F)c1`, for which the activity change, negative = inhibition was 16.5% [at 38 µM]. Regarding `CC(=Nc1cccc(O)c1)c1sc2ccccc2c1O`, the activity change, negative = inhibition was -27.3%.

As for `COC(=O)c1sc(NC(=O)c2oc3ccccc3c2C)nc1C`, the activity change, negative = inhibition is -8%. As to `C#CCSC1=C(C#N)C(c2cccs2)C(C(=O)OCC)=C(C)N1` (stereo not given), the activity change, negative = inhibition was -26.3%. Turning to `OC1(C2(O)CC(c3ccccc3)ON2)CCCCC1` (stereo not given), the activity change, negative = inhibition was -7.93%. In the case of `COCCCNc1nc2c(c(=O)[nH]c(=O)n2C)n1CC(O)COc1ccccc1` (stereo not given), the activity change, negative = inhibition is 16.9%. `O=C(/C=C\c1ccc(O)cc1)c1ccc(O)cc1O`: the activity change, negative = inhibition is -30% [at 38 µM]. Consider `COC(=O)[C@@H](NC(=O)c1cc(-c2ccccc2)nc2ccccc12)c1ccccc1`, for which the activity change, negative = inhibition was -7.43% [at 38 µM]. For the molecule `Cc1ccc(NC(=O)CSC2=C(C#N)C(c3ccc4c(c3)OCO4)CC(=O)N2)cc1C` (stereo not given), the activity change, negative = inhibition was -0.339%. As to `Cc1cc(C)c(-n2c(O)c(C=NCCN3CCOCC3)c(=O)[nH]c2=O)c(C)c1`, the activity change, negative = inhibition was 7.98%. Take `CN1CCc2cc(O)c(O)cc2[C@H](c2ccccc2)C1`: the activity change, negative = inhibition was -1.87% [at 38 µM]. On to `COc1cc(/C=C\C(=O)N2CCC=CC2=O)cc(OC)c1OC`, for which the activity change, negative = inhibition was -142% (active). As to `Cc1ccc(N2CC(C(=O)Nc3ccc(N(C)C)cc3)CC2=O)cc1C` (stereo not given), the activity change, negative = inhibition was 21.8%. For the molecule `O=C(Oc1oc(-c2ccco2)nc1C=Nc1ccccc1)c1ccco1`, the activity change, negative = inhibition was -124% (active). Consider `Cc1c(NC(=O)c2coc(=O)c(Br)c2)c(=O)n(-c2ccccc2)n1C`, for which the activity change, negative = inhibition is -128% (active). Then `O=C(COc1ccc(-c2nnc(N3CCCCC3)c3ccccc23)cc1)N1CCCCC1`, with -4.72%; and `COc1ccccc1C(=O)NC(=Nc1nc2ccccc2o1)NC(=O)c1ccccc1OC`, with -110% (active).

Regarding `CCSc1nc(N)c(C#N)c(-c2ccccc2Cl)c1C#N`, the activity change, negative = inhibition is -7.47%. Take `OCCNc1ncnc2c1c(-c1ccccc1)c(-c1ccccc1)n2Cc1ccco1`: the activity change, negative = inhibition was -23.1%. In the case of `COc1ccc(NC(=O)CSC2=C(C#N)C(c3ccco3)C3=C(CCCC3=O)N2)c(OC)c1` (stereo not given), the activity change, negative = inhibition was -6.5%. In the case of `O=C(O)C1CC=CCC1C(=O)N1CCN(c2nc(-c3ccccc3)c3ccccc3n2)CC1` (stereo not given), the activity change, negative = inhibition was -12%.

Turning to `COc1cc([C@H]2c3cc4c(cc3[C@@H](O[C@H]3O[C@H]5CO[C@@H](C)O[C@H]5[C@@H](O)[C@@H]3O)[C@@H]3COC(=O)[C@H]23)OCO4)cc(OC)c1O`, the activity change, negative = inhibition is -0.949%. As to `CCOC(=O)C1/C(=N\O)CC(C)(O)C(C(=O)OCC)C1c1ccc(OC)c(OC)c1` (stereo not given), the activity change, negative = inhibition is -0.404%.

On to `O=C(Oc1oc(-c2ccco2)nc1C=Nc1ccccc1)c1ccoc1`, for which the activity change, negative = inhibition was -123% (active). Regarding `Clc1ccc(-n2ncc3c(NCc4ccccn4)ncnc32)cc1`, the activity change, negative = inhibition is -18.5%.
